Assay outcomes as filed in PubChem.
KKLEB cytotox – reduces viability of KKLEB cystic fibrosis airway cells | AID 602141 | KKLEB CF airway cells viability, ATPlite luminescence, overnight; active compounds read low; cells stimulated with P. aeruginosa culture filtrate | activity change (cytotoxicity), % at 5 µM | 360,000 compounds, 0.36% hits;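 active = corrected activity change at or below -50% at 5 µM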
MITF TRPM1 inh – reduces MITF-dependent TRPM1 promoter luciferase signal | AID 488899 | inhibition, % at 12.5 µM | SK-MEL-5 TRPM1 promoter luciferase, 24 h | 330,000 compounds, 0.83% hits;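 active = mean inhibition across replicates of 60% or more, whatever share of single replicates reaches that level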
CF NFkB block – inhibitors of cystic fibrosis induced NF-kB; KKLEB NF-kB-GFP reporter, PAF-induced, GFP fluorescence overnight; inhibition, % at 5 µM; 360,000 compounds, 0.86% hits; AID 588850;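 active = at least 50% inhibition at 5 µM, scaled per plate between neutral and stimulator controls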;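 note: PAF is a Pseudomonas aeruginosa culture filtrate used as stimulus; plate controls were PAF-stimulated DMSO wells for no effect and unstimulated DMSO wells for full effect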
EBV LMP1 NFkB – reduces LMP1-driven NF-kappaB luciferase signal; LMP1-induced NF-kappaB luciferase reporter cells, luminescence; inhibition, % at 12.5 µM; 350,000 compounds, 0.69% hits; AID 504558; in the data active = inhibition above about 41%;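 note: 0% = neutral control wells and 100% = reference inhibitor control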
Peg3 promoter – reduces Peg3 promoter-driven luciferase expression in HeLa; HeLa PEG-Prom luciferase reporter, luminescence, overnight; inhibition, % at 20 µM; 360,000 compounds, 1.7% hits;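 active = inhibition of at least 50% at 20 µM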
HIF-2a block – HIF-2a inhibition. 786-0 RCC cells HIF-2a reporter, luciferase luminescence, overnight. inhibition, % at 18.8 µM. 360,000 compounds, 0.72% hits. AID 624352;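 active = inhibition of the luminescence signal of 40% or more relative to plate controls, in a single-dose primary screen at 18.75 µM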
An asterisk follows results filed as active; . = not tested or not shown. Sampled rows, rich in hits. Any-hit rate of the full collection: about 3%.

SMILES | KKLEB cytotox | MITF TRPM1 inh | CF NFkB block | EBV LMP1 NFkB | Peg3 promoter | HIF-2a block
Cc1nnc(NC(=O)c2ccc(S(=O)(=O)N3CCc4ccccc4C3)cc2)o1 | -12 | -13 | 9 | 4 | 7 | 14
Oc1c(Cl)cc(CN2CCCCC2)c2cccnc12 | 0 | 64* | 14 | 63* | 46 | 7
COc1ccc2ccccc2c1/C=N/NC(=O)c1ccc(C)nc1 | -3 | -1 | -10 | 10 | -3 | -11
CCc1ccc(/C=C2\SC(=S)N(CCC(=O)Nc3cc(C)on3)C2=O)cc1 | 0 | 39 | -5 | 6 | -1 | 82*
C#CCNC(=O)C[C@@H]1C[C@@]2(C(=O)OCC)CCCC=C2N(CCCCCCCC)C1=O | . | . | . | . | . | 7
COc1ccc(-c2n[nH]c(C)c2-c2ccc(Cl)cc2)c(O)c1 | -5 | 7 | -14 | -2 | 62* | 27
O=C(Nc1ccccc1N1CCOCC1)c1cnccn1 | 1 | 6 | 2 | 2 | 7 | 13
COC(=O)[C@@]12C[C@@H](CC(=O)NCCC(C)C)C(=O)N(Cc3cccc4ccccc34)C1=CCC(C)(C)C2 | . | . | . | . | . | -42
O[C@H]1CN(CC2CCCCC2)[C@@H](c2ccc(Cl)cc2)C[C@@H]1n1cc(C2CC2)nn1 | 16 | . | 10 | 8 | 3 | -29
CCOC(=O)C1=C(COC(=O)CCOc2ccc(C)cc2)NC(=O)NC1C (stereo not drawn) | -13 | -7 | 44 | 11 | 56* | -17
CCNC(=O)C1(C)CCN(C(=O)c2ccc3ccccc3c2)C1 (stereo not drawn) | -4 | . | 1 | . | -2 | 0
CC(C)=CCC/C(C)=C/CNC(=O)CC1C[C@H](C(=O)N(C(C)C)C(C)C)[C@@]2(C)c3[nH]c4ccccc4c3CCN2C1=O (stereo partly drawn) | -4 | 1 | 17 | 6 | 89* | 0
c1ccc2c(c1)CCN(c1ncnc3c1[nH]c1ccccc13)C2 | 0 | 55 | -20 | 39 | 30 | 0
Cc1ccccc1NC1=C/C(=N\S(=O)(=O)c2ccc(C(=O)O)cc2)c2ccccc2C1=O | -56* | 22 | 100* | -13 | 101* | 56*
O=C(CCN1C(=O)/C(=C\c2ccccc2F)SC1=S)N1CCCCC1 | 0 | -21 | 96* | 17 | 104* | 8
Nc1ncnc2c1ncn2-c1ccccc1Cl | 9 | 6 | 0 | -7 | -18 | -20
COc1ccc(NC(=O)CC2C(=O)N(Cc3ccccc3)C(=S)N2CCN2CCOCC2)cc1 (stereo not drawn) | -7 | -1 | -19 | -11 | 1 | 2
Cc1ccc(NC(=O)CSc2nc3ccccc3c(=O)n2Cc2cccs2)cc1 | -52* | -7 | 48 | -25 | -3 | -32
COc1ccc(/C=C(/C(=O)c2cccs2)N2C=CC=CC2=C(C#N)C#N)cc1 | -22 | 46 | 29 | 0 | 94* | 1
CC(=O)Nc1ccc(S(=O)(=O)NC(C)C(=O)NCC(c2ccco2)N2CCCCC2)cc1 (stereo not drawn) | 6 | . | -10 | 0 | 4 | 14
COc1ccc(C(=O)N[C@H](C(=O)OCCCOC(=O)[C@@H](NC(=O)c2ccc(OC)cc2)C(C)C)C(C)C)cc1 | 2 | 16 | -18 | 7 | 15 | 16
O=C(NC1CCCCC1)C(c1ccc(F)cc1)N(Cc1ccccc1)C(=O)CN1C(=O)c2ccccc2S1(=O)=O (stereo not drawn) | -23 | 6 | 8 | -37 | 68* | 6
COc1ccc(Nc2cccccc2=O)cc1 | 10 | -55 | 17 | 2 | -123 | -79
CC1=NOC(=O)/C1=C\c1ccc(-c2cccc(Cl)c2)o1 | -33 | 76* | 93* | -6 | 105* | 83*
Cn1cc(-c2coc3c(C(=O)NCc4cccc(Cl)c4)cccc23)cn1 | 1 | . | -10 | . | -21 | -47
SMILES | KKLEB cytotox | MITF TRPM1 inh | CF NFkB block | EBV LMP1 NFkB | Peg3 promoter | HIF-2a block
O=S(=O)(Nc1cccc2cccnc12)c1ccc(S(=O)(=O)N2CCCC2)cc1 | 14 | 13 | -13 | -6 | 50* | 7
O=C(NCc1ccc(F)cc1)c1c2c(nc3ccccc13)CCN(Cc1ccccc1)C2 | -17 | 2 | 20 | 1 | 10 | 13
COc1cc(Cl)cc(C(c2c(C(=O)O)[nH]c3ccccc23)c2c(C(=O)O)[nH]c3ccccc23)c1O | 12 | 19 | -4 | 48* | 20 | 19
C=CCc1cccc2cc(C(=O)Nc3ccc(CC(=O)O)cc3)c(=O)oc12 | -6 | 25 | 6 | 8 | -40 | 64*
CCOc1cccc(-c2c(C(=O)N/N=C(\C)c3ccncc3)nnn2-c2nonc2N)c1 | 5 | 2 | -3 | 4 | 17 | 17
CCOC(=O)[C@]12CCC=C1N(Cc1cccc3ccccc13)C(=O)[C@H](CC(=O)N1CCSCC1)C2 | . | . | . | . | . | 7
COc1ccc(-c2nc(CN3CCN(c4cc(C)nc(C)c4)CC3)c(C)o2)c2ccccc12 | -22 | -16 | 14 | 2 | 82* | 1
Cc1ccc(/C=C/C(=O)C2C(=O)c3ccccc3C2=O)cc1 | -36 | 13 | -2 | 47* | -73 | -83
Nc1cccc2c1C(=O)N(C(=O)c1ccco1)C2=O | 3 | 5 | 9 | 7 | 11 | 6
CN(C)C(=O)CCc1ccc2c3c([nH]c2c1)[C@]1(CCC2CCCC2)[C@@H](C(=O)N2CCOCC2)C[C@H](CC(=O)NCc2cccc(C(F)(F)F)c2)C(=O)N1CC3 | 10 | 18 | -17 | 9 | 29 | 0
Cc1cc(Cl)ccc1NC(=S)NCCC(c1ccccc1)c1ccccc1 | -7 | -5 | 2 | -5 | 68* | 17
O=S(=O)(c1ccc(Cl)c(Cl)c1)c1snnc1-c1ccccc1 | -45 | 88* | 56* | 21 | 73* | 77*
COc1cc(C2NC(=O)NC(C)=C2C(=O)OC2CCCC(C)C2)cc(Br)c1O (stereo not drawn) | 6 | -12 | 2 | 49* | 26 | 19
Cn1c(=O)c2c(nc(NCc3ccc4c(c3)OCO4)n2Cc2ccc(F)cc2)n(C)c1=O | -6 | 15 | 3 | 25 | 56* | 18
COc1ccc(CC2=CC(=O)c3ccccc3C2=O)cc1 | 12 | 8 | 52* | 7 | 47 | 22
N=c1n(Cc2ccc(Cl)cc2)c2ccccc2n1CC(O)COc1ccccc1 (stereo not drawn) | -50 | 94* | 34 | -51 | 101* | -22
O=c1cc(-c2ccco2)oc2c1ccc1ccccc12 | -10 | -10 | -54 | -3 | 6 | -10
COc1ccc(-c2cc(NC=O)c3ncc(-c4ccc(C(C)=O)cc4)n3c2)cn1 | -32 | . | 24 | . | 57* | 10
CN1CCN(CC(=O)Nc2cccc(S(=O)(=O)N(C)c3ccccc3)c2)CC1 | -21 | -7 | 17 | 74* | 1 | 5
O=C(Nc1ccc(-c2nc3ccccc3s2)cc1)C1=COCCO1 | -53* | 43 | -14 | 72* | 19 | 16
COc1ccc(NC(=O)C2CC(=O)OC23CCCCC3)cc1 (stereo not drawn) | -3 | -1 | 4 | -8 | 5 | 24
COc1cccc2c1C(=O)c1c(O)c3c(c(O)c1C2=O)C[C@@](O)(C(C)=O)C[C@@H]3O[C@H]1C[C@H](N)[C@H](O)[C@H](C)O1 | -47 | 96* | 66* | 91* | 89* | 26
COC(=O)[C@@H](Cc1c[nH]c2ccccc12)NCc1cccc(B(O)O)c1 | -20 | 9 | 2 | -9 | -3 | 8
Cc1ccc(S(=O)(=O)N2CCC[C@H]2C(=O)Nc2ccccc2Cl)cc1 | 11 | -10 | 7 | 0 | 11 | 26
